Values joined by “and” are separate entries in the source; they are usually repeats but may differ in a detail not shown here. Equal values may be shown once. Results filed as inconclusive are left out. Active and inactive are the calls of the source. Unless noted, calls follow the shape of the dose curve; as a rule, active = well fitted curve in the direction sought with a large enough effect; inconclusive = small, poorly fitted or top-dose-only effect, or another doubt; inactive = no such curve, though single readings can be large; an effect the other way counts as inactive or inconclusive.

Assay [1] addresses Cytochrome P450 3A4 (Homo sapiens) (UniProt P08684). The experiment in a line: qHTS Assay for Inhibitors and Substrates of Cytochrome P450 3A4 (AID 884). Also: nearly all actives have a fitted effect of over 50% in size. Also: potency is read from the fitted curve at half-maximal effect. As to activity change, negative = inhibition: % is scaled to controls: 0 for no effect and ±100 for the full control effect. Summed up:
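Luminescent readout of luciferin produced by CYP3A4 (20 nM) dealkylation of Luciferin-PPXE, 25 uM (its KM). NADPH-driven reaction ran 60 min at RT after 10 min compound preincubation; data scaled to 57 uM ketoconazole as 100% inhibition.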

Assay [2] shares this target. The experiment in a line: qHTS Assay for Activators of Cytochrome P450 3A4 (AID 885). Also: nearly all actives have a fitted effect of over 65% in size. The procedure, abridged: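 Activators are scored by enhanced luminescence from CYP3A4 conversion of luciferin-PPXE (25uM, equal to KM) to luciferin, after 60 min at RT with an NADPH-regenerating system.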
Assay [3] in a line: Confirmation and Secondary Assay for Modulators of Hemoglobin Beta Chain Splicing at IVS2 654 locus (AID 910).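 Also: HeLa cells stably carrying EGFP split by mutant beta-globin IVS2-654 intron; per-well total GFP intensity by laser scanning cytometry after 2-day treatment; % of control where 0% means no effect.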 The procedure, abridged:
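Readout: per-well total peak green fluorescence (488 nm ex, 500–520 nm em) from objects 5–250 µm, reflecting correct splicing of an EGFP-654 reporter. Compounds were applied for 2 days at 37 °C to overnight-plated HeLa EGFP-654 cells; controls were DMSO and 500 nM IVS2-654 PNA.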

The nature of assay [4]: Confirmation and Secondary Assay for Modulators of Hemoglobin Beta Chain Splicing at IVS2 705 locus (AID 930).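 Also: HeLa cells stably expressing the EGFP-705 splicing reporter; % of control where 0% means no effect.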 Summed up:
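HeLa cells stably carrying EGFP interrupted by mutant beta-globin IVS2-705 intron (CMV-driven) were seeded at 500 cells/well, treated next day with compound for 2 days at 37C; corrected splicing restores EGFP, read as total peak GFP intensity per well.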

A short description of assay [5]: qHTS Assay for Lipid Storage Modulators (AID 1519; calls by dose curve; as to activity change, negative = inhibition: % is scaled to controls: 0 for no effect and ±100 for the full control effect). The following applies: Drosophila S3 cells, BODIPY lipid droplet/cell ratio, laser cytometry, cells loaded with oleic acid; for activity change, negative = inhibition: at 57.5 µM (top of the series). The procedure, abridged: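 Cells seeded at 5,000 per well were treated with compounds over a concentration series and loaded with oleic acid (400 uM, as added). Lipid droplet fluorescence (488 nm excitation, 500-530 nm channel) was read by laser-scanning cytometry and normalized to 20 uM Triacsin C.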
A general note: Quantitative high-throughput screening tests each substance at several concentrations.

In assay [6] the target is Ubiquitin carboxyl-terminal hydrolase 1 (Homo sapiens) (UniProt O94782). The experiment in a line: Inhibitors of USP1/UAF1: Pilot qHTS (AID 504865).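 Also: rhodamine fluorescence freed from ubiquitin-rhodamine substrate followed over time; top concentration of the series differs between compounds; % is scaled to controls: 0 for no effect and ±100 for the full control effect; nearly all actives have a fitted effect of over 35% in size.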 The procedure, abridged:
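In 50mM HEPES pH 7.8 containing 0.5mM EDTA, 1mM TCEP, 0.1 mg/ml BSA and 0.01% Tween-20, 1nM USP1/UAF1 is exposed to compound for 15 min, then Ub-Rho (150nM final) is added and fluorescence is read over time.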

Assay [7] has as its target DNA dC->dU-editing enzyme APOBEC-3G (Homo sapiens) (UniProt Q9HC16). The assay can be described thus: qHTS for inhibitors of Vif-A3G interactions: Validation (AID 588379). Also: 0% is about no effect. Summed up: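 Yellow fluorescence (Ex 488, Em 500-530) of Vif-coexpressing HeLa A3G-eYFP cells, scanned by Acumen cytometer, reports blocked A3G degradation. Cells plated at 700/well overnight at 37 deg C before compound addition, then a further overnight compound incubation at 37 deg C.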

For assay [8], the target named is Luciferin 4-monooxygenase (Photinus pyralis) (UniProt P08659). The experiment in a line: Biochemical firefly luciferase enzyme assay for NPC (AID 624030).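 Also: purified P. pyralis luciferase at 10 nM with luciferin and ATP substrate; 0% = DMSO and -100% = full luciferase inhibition by PTC124 control; nearly all actives have a fitted effect of over 70% in size.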 The procedure, abridged: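 Direct inhibition of firefly luciferase enzyme (10 nM final, 50 mM Tris Acetate) assessed by luminescence within 5 minutes. Percent activity scaled between DMSO and PTC124 positive control, with concentration-effect curves classified by fit quality and response.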

The mark [9] stands for this setting: measured here: cell count channel max response.
[10] abbreviates: measured here: lipid channel max response.

Chain of DNA dC->dU-editing enzyme APOBEC-3G (Homo sapiens) (Q9HC16 whole entry, looked up): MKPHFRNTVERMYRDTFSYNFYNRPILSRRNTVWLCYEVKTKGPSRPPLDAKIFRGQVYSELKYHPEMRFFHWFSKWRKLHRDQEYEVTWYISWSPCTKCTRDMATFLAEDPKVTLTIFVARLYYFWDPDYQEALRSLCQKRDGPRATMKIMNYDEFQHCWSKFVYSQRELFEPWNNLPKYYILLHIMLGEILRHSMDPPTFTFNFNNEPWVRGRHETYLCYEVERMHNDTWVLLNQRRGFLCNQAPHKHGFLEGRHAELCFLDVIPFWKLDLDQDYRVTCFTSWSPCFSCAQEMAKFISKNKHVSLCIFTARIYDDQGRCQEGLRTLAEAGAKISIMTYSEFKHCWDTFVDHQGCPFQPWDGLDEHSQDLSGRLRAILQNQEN
Chain of Ubiquitin carboxyl-terminal hydrolase 1 (Homo sapiens) (O94782 whole entry, looked up): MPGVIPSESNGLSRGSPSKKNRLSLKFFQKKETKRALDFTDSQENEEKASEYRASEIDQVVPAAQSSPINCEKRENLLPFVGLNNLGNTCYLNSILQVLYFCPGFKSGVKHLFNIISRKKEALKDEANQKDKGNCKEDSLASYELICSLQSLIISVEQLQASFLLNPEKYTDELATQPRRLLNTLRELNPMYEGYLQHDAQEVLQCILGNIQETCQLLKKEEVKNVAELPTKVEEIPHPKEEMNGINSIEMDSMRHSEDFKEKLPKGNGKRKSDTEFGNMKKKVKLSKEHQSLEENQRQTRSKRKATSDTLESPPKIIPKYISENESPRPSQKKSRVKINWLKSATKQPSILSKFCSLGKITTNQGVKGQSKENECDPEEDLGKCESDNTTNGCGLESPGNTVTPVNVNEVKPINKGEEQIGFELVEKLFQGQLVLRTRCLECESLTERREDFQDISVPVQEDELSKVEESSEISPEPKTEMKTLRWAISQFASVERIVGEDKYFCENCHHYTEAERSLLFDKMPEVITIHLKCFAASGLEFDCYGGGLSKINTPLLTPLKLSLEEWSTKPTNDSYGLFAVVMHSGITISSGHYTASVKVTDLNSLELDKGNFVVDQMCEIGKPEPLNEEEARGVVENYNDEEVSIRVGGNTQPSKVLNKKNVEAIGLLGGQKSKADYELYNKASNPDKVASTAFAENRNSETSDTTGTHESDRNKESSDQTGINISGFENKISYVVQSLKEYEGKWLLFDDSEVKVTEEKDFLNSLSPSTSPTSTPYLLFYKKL
Chain of Cytochrome P450 3A4 (Homo sapiens) (P08684 whole entry, looked up): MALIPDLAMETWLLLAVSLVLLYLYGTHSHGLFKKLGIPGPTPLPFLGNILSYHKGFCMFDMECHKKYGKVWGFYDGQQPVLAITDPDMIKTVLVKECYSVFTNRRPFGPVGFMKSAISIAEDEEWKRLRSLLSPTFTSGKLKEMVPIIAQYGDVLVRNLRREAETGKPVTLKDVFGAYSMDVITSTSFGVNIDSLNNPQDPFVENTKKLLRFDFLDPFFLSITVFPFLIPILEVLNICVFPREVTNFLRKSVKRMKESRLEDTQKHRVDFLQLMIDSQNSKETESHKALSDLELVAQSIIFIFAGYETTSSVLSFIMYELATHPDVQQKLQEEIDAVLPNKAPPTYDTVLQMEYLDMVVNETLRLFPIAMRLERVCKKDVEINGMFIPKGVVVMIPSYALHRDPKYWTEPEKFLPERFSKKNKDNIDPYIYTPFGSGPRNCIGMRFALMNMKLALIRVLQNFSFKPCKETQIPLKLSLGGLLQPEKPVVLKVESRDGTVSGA
Chain of Luciferin 4-monooxygenase (Photinus pyralis) (P08659 whole entry, looked up): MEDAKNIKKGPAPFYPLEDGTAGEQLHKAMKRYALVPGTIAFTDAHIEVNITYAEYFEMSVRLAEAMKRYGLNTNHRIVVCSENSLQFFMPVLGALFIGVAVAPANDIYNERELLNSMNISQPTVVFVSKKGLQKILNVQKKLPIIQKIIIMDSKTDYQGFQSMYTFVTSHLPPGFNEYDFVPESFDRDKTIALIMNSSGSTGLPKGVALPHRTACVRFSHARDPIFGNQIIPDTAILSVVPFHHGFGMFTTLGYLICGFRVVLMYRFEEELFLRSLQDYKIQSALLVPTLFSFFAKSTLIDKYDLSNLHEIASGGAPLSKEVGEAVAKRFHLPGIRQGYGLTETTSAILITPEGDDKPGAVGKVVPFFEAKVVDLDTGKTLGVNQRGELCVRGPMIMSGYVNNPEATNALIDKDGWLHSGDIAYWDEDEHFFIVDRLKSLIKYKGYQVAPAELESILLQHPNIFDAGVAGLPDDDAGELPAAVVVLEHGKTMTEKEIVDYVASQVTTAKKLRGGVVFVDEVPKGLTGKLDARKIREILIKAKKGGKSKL

Turning to `COC1C[C@@H](O[C@@H]2C(C)C(=O)OC(C)C(C)C(O)C(C)C(=O)[C@@]3(CO3)CC(C)C(OC3OC(C)CC(N(C)C)C3O)C2C)OC(C)[C@@H]1O` (some centres not stated), the Potency in assay [1] is 6.31 µM (active). The Potency result in assay [2], in assay [3], in assay [4] and in assay [6] was “inactive” each time. For the same compound, the activity change, negative = inhibition in assay [5] was 4.89% (inactive). Further, the max response in assay [5] (setting [9]) came to 4.4%; in assay [5] (setting [10]), 11%.

As for `OCC1OC(Oc2cccc3cccnc23)C(O)C(O)C1O` (configuration not stated), the Potency entry in assay [1] and in assay [6] was “inactive” each time. Besides, the activity change, negative = inhibition in assay [5] is -4.73% (inactive). For the same compound, the max response was -12.4% in assay [5] (setting [9]) and -14.1% in assay [5] (setting [10]). Moreover, the call in assay [7] was inactive.

As to `N[C@H](CO)Cc1cnc[nH]1`, the Potency result in assay [1] and in assay [6] was “inactive” each time. For the same compound, the activity change, negative = inhibition in assay [5] was 3.9% (inactive). Further, the values for the max response in assay [5] (setting [9]) and in assay [5] (setting [10]) were 11.7% and 15.8%, respectively. For the same compound, in assay [7], the call was inactive.

On to `COc1ccc2c(c1OC)C(=O)O[C@H]2C1c2c(cc3c(c2OC)OCO3)CCN1C` (some centres not stated), for which the Potency entry in assay [2], in assay [3], in assay [4] and in assay [6] was “inactive” throughout. In addition, the activity change, negative = inhibition in assay [5] is 8.59% (inactive). Further, the max response in assay [5] (setting [9]) was 20.9%; in assay [5] (setting [10]), 32.4%. Moreover, the compound was called inactive in assay [7].

In the case of `COc1cc2c(cc1OC)Cc1cc(OC)c(OC)cc1Cc1cc(OC)c(OC)cc1C2`, the Potency in assay [1] is 12.6 µM (active). Also, the Potency result in assay [2], in assay [3], in assay [4] and in assay [6] was “inactive” throughout. Also, in assay [5], the activity change, negative = inhibition was -1.62% (inactive). Moreover, the max response is 2.54% in assay [5] (setting [9]) and 2.42% in assay [5] (setting [10]).

On to `NCC1O[C@@H](O[C@@H]2C(O)[C@H](O[C@H]3OC(CO)C(O)C(N)C3O)[C@@H](N)C[C@H]2N)C(N)C(O)C1O` (some centres not stated), for which the Potency result in assay [1], in assay [3], in assay [4], in assay [6] and in assay [8] was “inactive” in each case. Moreover, the activity change, negative = inhibition in assay [5] was 5.31% (inactive). The max response came out at 20.8% in assay [5] (setting [9]) and 32.5% in assay [5] (setting [10]).

Consider `COC(=O)CCCC[C@@H]1SC[C@@H]2NC(=O)N[C@@H]21`, for which the Potency entry in assay [1] and in assay [6] was “inactive” throughout. For the same compound, the activity change, negative = inhibition in assay [5] is 0.0624% (inactive). In addition, the max response in assay [5] (setting [9]) is -0.817%; in assay [5] (setting [10]), 0.263%. Further, the compound was classed as inactive in assay [7].

With `O=C1CC(c2ccc(O)c(O)c2)Oc2cc(O)cc(O)c21` (configuration not stated), the Potency in assay [1] is 39.8 µM (active). Besides, the Potency entry in assay [2], in assay [3], in assay [4] and in assay [6] was “inactive” in each case. For the same compound, in assay [5], the activity change, negative = inhibition was 17.7% (inactive). The max response in assay [5] (setting [9]) is -10.3%; in assay [5] (setting [10]), 9.21%.

`COc1ccc2c(c1)OCC(Cc1ccc(OC)c(OC)c1)C2O` (configuration not stated): the Potency in assay [1] was 7.94 µM (active) and 12.6 µM (active). In addition, the Potency result in assay [2], in assay [3], in assay [4] and in assay [6] was “inactive” throughout. Further, the activity change, negative = inhibition in assay [5] was 6.38% (inactive). In addition, the max response in assay [5] (setting [9]) came to 8.42%; in assay [5] (setting [10]) it was 15.9%.

Regarding `COc1cc(OC)c2c(=O)c(OC)c(-c3ccc(OC)c(OC)c3)oc2c1`, the Potency in assay [1] was 1.26 µM (active). The Potency entry in assay [2], in assay [3], in assay [4] and in assay [6] was “inactive” in each case. For the same compound, the activity change, negative = inhibition in assay [5] was 1.54% (inactive). In addition, the max response in assay [5] (setting [9]) turned out to be 14.1%; in assay [5] (setting [10]) it was 15.7%.

For `C=C1C(C2(C)C=CC(=O)C(C)(C)C2CC(=O)OC)CC[C@@]2(C)C(c3ccoc3)OC(=O)C3OC132` (some centres not stated), the Potency in assay [1] was 2.51 µM (active). The Potency entry in assay [2], in assay [3], in assay [4] and in assay [6] was “inactive” throughout. In addition, in assay [5], the activity change, negative = inhibition was 4.06% (inactive). For the same compound, the max response in assay [5] (setting [9]) was 5.07%; in assay [5] (setting [10]), 10.2%.

The values are drawn from PubChem BioAssay (NCATS).
